Assay results as given in PubChem BioAssay AID2544 (Sanford-Burnham Center for Chemical Genomics, 2010).
The whole screen tested about 330,000 compounds, of which about 390 (0.12%) were called active. The sample holds actives, similar compounds and a random draw of the others, so the mix is not that of the screen. A number with no mark means an inactive call.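 The calls were made as follows: active = inhibition reaching a set limit with compound at 10 µM in the primary screen (cut at about 35% in these data); inactive = the rest.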

Target: Intestinal-type alkaline phosphatase (Homo sapiens) (UniProt P09923)
Assay: human IAP inhibitors, primary screen, biochemical, luminescence, uHTS (AID 2544);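 also: plate controls were DMSO wells with enzyme for no effect and no-enzyme buffer wells for full effect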
Settings: purified IAP, CDP-Star luminescence, 30 min; at 10 µM; hits give high values

Chain of Intestinal-type alkaline phosphatase (Homo sapiens) (P09923 whole entry, looked up): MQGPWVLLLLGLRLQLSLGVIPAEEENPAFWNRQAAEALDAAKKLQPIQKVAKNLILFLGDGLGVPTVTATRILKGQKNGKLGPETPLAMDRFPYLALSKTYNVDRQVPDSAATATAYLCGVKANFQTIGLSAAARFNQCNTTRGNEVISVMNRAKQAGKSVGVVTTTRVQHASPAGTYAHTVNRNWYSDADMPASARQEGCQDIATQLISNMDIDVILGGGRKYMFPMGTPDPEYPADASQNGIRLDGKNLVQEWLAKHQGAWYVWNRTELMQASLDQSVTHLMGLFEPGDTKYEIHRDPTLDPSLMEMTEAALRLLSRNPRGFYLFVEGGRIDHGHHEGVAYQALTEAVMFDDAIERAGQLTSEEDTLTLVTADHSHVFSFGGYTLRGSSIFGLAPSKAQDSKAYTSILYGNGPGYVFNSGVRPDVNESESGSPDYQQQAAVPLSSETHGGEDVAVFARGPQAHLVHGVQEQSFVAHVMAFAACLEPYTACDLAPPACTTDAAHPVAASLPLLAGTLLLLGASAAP

For `COc1cccc(CNS(=O)(=O)c2ccc3c(c2)N(C(C)=O)CCS3)c1`, the inhibition was 38.6% (active).
With `N#C/C(=C\c1ccc(O)c(O)c1)C(=O)NCc1ccccc1` the inhibition was 37.4% (active).
For `COc1cc(/C=C2/SC(=S)N(Cc3ccccc3)C2=O)cc(OC)c1O`, the inhibition was 39.3% (active).
With `O=c1c(/C=N/O)coc2ccc(Cl)cc12` the inhibition was 54.1% (active).
With `COc1ccc2c(c1OC)C(=O)N(c1ncn[nH]1)C2` the inhibition was 39.6% (active).
`COc1ccc(C2=Nc3cc(C)ccc3OC2)cc1` was tested, and the inhibition was 41.5% (active).
`CC(=O)c1ccc(NC(=O)C2CCCN2S(=O)(=O)c2cccs2)cc1` (centres undefined) was tested, and the inhibition was 37.2% (active).
For `CC(=NCc1ccc2c(c1)OCO2)C1=C(O)c2ccccc2C1=O`, the inhibition was 82.2% (active).

First: COc1cccc(CNS(=O)(=O)c2ccc3c(c2)CC(C)N3C(=O)C2CCC2)c1 (centres undefined)
Second: COc1cccc(CNS(=O)(=O)c2csc(C(N)=O)c2)c1
The inhibition of the first is lower: 4.9% for the first, 13.3% for the second.

Going from `CC1CN/C(=C\C(=O)c2ccc(Br)cc2)C(=O)N1` (centres undefined) to `Cc1cccc(C(=O)Nc2ccc(C(=O)/C=C/c3cccs3)cc2)c1`, the inhibition rises from -17% to -7.8%.

Going from `COC(=O)c1ccc(COC(=O)c2cnccn2)cc1` to `COCCNC(=O)/C(C#N)=C/c1cccc(OCc2ccccc2)c1`, the inhibition falls from 21.3% to 1.1%.

Compared with `Cc1cc(NC(=O)C(C)N2C(=O)c3ccccc3S2(=O)=O)no1` (centres undefined), `CCn1c(C)nc2c1C(=O)c1ccccc1C2=O` is higher in inhibition: -15.1% for the first, 1.5% for the second.

Compared with `Cn1cnnc1Sc1ccc(S(C)(=O)=O)cc1[N+](=O)[O-]`, `COc1nnc(-c2ccc(C)c(S(=O)(=O)N(C)C)c2)c2ccccc12` is higher in inhibition: -11.6% for the first, 1.6% for the second.

First: COc1ccc(CNC(=O)/C(C#N)=C/c2cccc(OC)c2OC)cc1
Second: COc1ccc(CNC(=O)c2c[nH]c3c(OC)cc(OC)cc3c2=O)cc1
The inhibition of the first is higher: -1.8% for the first, -24.3% for the second.

First: O=C(NCCCc1ccccc1)C1CCC(CNc2c(N3CCCCC3)c(=O)c2=O)CC1 (centres undefined)
Second: CCc1ccccc1NC(=S)N(CCN1CCCCCC1)Cc1ccco1
The inhibition of the first is lower: -6.9% for the first, -3.8% for the second.

Going from `COc1cccc(/C=C2/SC(=S)N(CC(=O)NC3C=CS(=O)(=O)C3)C2=O)c1` (centres undefined) to `CN1C=CC=C/C1=C1\SC(=S)N(Cc2ccccc2)C1=O`, the inhibition rises from -52% to -4.6%.

Compared with `CC1CCCCC1NC(=O)c1cn(C)c2ccc(S(=O)(=O)N3CCOCC3)cc2c1=O` (centres undefined), `CC(=O)Nc1ccc(S(=O)(=O)N2CCN(S(=O)(=O)c3cccs3)CC2)cc1` is higher in inhibition: -21.4% for the first, 1.1% for the second.

Compared with `CCCC(C(=O)NCc1ccco1)N(C(=O)CNS(=O)(=O)c1ccccc1)C1CCCC1` (centres undefined), `CC(=O)Nc1ccc(S(=O)(=O)NCC(=O)OCC(=O)c2ccc[nH]2)cc1` is higher in inhibition: -14.9% for the first, 5.4% for the second.

Compared with `Cc1cc(-c2nnc(SCC(=O)Nc3ccc(F)cc3)n2N)n[nH]1`, `CCOc1ccc(NC(=O)CN(C)C(=O)CCSc2ccc(F)cc2)cc1OCC` is higher in inhibition: -8.7% for the first, -1.7% for the second.

Compared with `Cc1noc(C)c1COc1ccccc1C(=O)N(C)CC(=O)Nc1cccc(F)c1`, `O=C(CNC(=O)c1cc(=O)[nH]c2ccccc12)Nc1ccc(F)c(F)c1` is higher in inhibition: -9.4% for the first, -5.1% for the second.

First: Cc1ccc(OCCNC(=O)CNC(=O)c2ccc(C)c(C)c2)cc1
Second: Cc1ccc(C(=O)NNC2=Nc3cc([N+](=O)[O-])ccc3OC2)cc1
The inhibition of the first is higher: -7.8% for the first, -72.1% for the second.

Going from `CCOc1nnc(C)c2c(C)n(-c3cccc(Cl)c3)nc12` to `CCOC(=O)C1CCN(Cc2coc3ccc(Cl)cc3c2=O)CC1`, the inhibition falls from -4.1% to -6.6%.

Going from `Cn1c(SCc2nc3ccccc3s2)nnc1-c1ccc2c(c1)OCO2` to `c1ccc(-c2nnc3n2NC(c2ccc4c(c2)OCO4)S3)cc1` (centres undefined), the inhibition falls from 16.7% to -10.6%.

First: COc1ccc(N2CCN(C(=O)COC(=O)c3cccc(S(=O)(=O)Nc4ccccc4OC)c3)CC2)cc1
Second: COc1cc([N+](=O)[O-])ccc1NC(=S)N1CCN(c2ccccn2)CC1
The inhibition of the first is higher: 9.2% for the first, 6.4% for the second.

Going from `Cc1ccc2occ(/C=N/NC(=O)c3ccccc3C)c(=O)c2c1` to `Cc1cccc(-n2c(O)c(C=Nc3ccccc3N)c(=O)[nH]c2=O)c1`, the inhibition rises from 13% to 14.1%.

First: CCc1c(C)nc(N)n2c(SCC(=O)NC3CCCCC3)nnc12
Second: Nc1nnc(SCC(=O)NCC(=O)Nc2ccc(F)c(F)c2F)s1
The inhibition of the first is higher: -2.5% for the first, -11.7% for the second.

Compared with `O=S(=O)(c1ccc(F)cc1)n1ccc(-c2cnc(-c3ccccc3)s2)n1`, `COc1ccc([N+](=O)[O-])cc1C1NN=C(c2cccc3ccccc23)S1` (centres undefined) is lower in inhibition: 5.2% for the first, -10.4% for the second.

Going from `COc1cccc(CN(C)CC2CCCN(CCc3ccc(Cl)cc3)C2)c1OC` (centres undefined) to `COc1ccc2c(c1OC)C(=O)N(c1ccc(O)cc1)C2`, the inhibition rises from -36.9% to -4.8%.

Going from `O=C1CN(C(=O)COC(=O)c2cnc(Cl)c(Cl)c2)c2ccccc2N1` to `COc1ccc(Cl)cc1-n1c(=S)sc2c(=O)n(-c3ccc(F)cc3)c(SCC(=O)O)nc21`, the inhibition rises from 6.4% to 10.8%.

First: COc1ccc(C2C(C#N)=C(N)N(c3ncn[nH]3)C3=C2C(=O)CCC3)cc1 (centres undefined)
Second: Cc1cc(C)nc(-n2ncc3c2CC(c2ccc(C(C)C)cc2)CC3=O)n1 (centres undefined)
The inhibition of the first is higher: 6.9% for the first, 3.4% for the second.

First: O=c1[nH]c(/C=C\c2cccc(C(F)(F)F)c2)nc(O)c1[N+](=O)[O-]
Second: COc1ccc(-c2cn3ccc(C)cc3n2)cc1
The inhibition of the first is lower: -10.6% for the first, -3.2% for the second.

Compared with `COCCNC(=O)/C(C#N)=C/c1nc(N(C)C)n(-c2ccc(F)cc2)c1Cl`, `CCc1ccc(NC(=O)NC(C)c2ccc3c(c2)OCO3)cc1` (centres undefined) is lower in inhibition: 8.4% for the first, -18.5% for the second.

First: Cc1ccc(S(=O)(=O)CCC(=O)OCC(=O)N(C)C2CCS(=O)(=O)C2)cc1 (centres undefined)
Second: CC(=O)c1cccc(NC(=O)C2CCCN2S(=O)(=O)c2cccc3nsnc23)c1 (centres undefined)
The inhibition of the first is lower: -12.8% for the first, 18.3% for the second.

Compound `O=C(CC(Cc1ccccc1)C(=O)O)NCCc1ccc2c(c1)OCO2` (centres undefined) has an inhibition of -65.3%.
